MCF10A rereplic: A quantitative high throughput screen for small molecules that induce DNA re-replication in MCF 10a normal breast cells; MCF 10A DNA re-replication, Hoechst nuclear intensity, 48 h; Potency, µM (series often up to 46.1 µM), usual class: activators; 2.9% of 350,000 active; also: nearly all actives have a fitted effect of over 50% in size
SW480 rerep: A quantitative high throughput screen for small molecules that induce DNA re-replication in SW480 colon adenocarcinoma cells; SW480 DNA re-replication, Hoechst DNA content imaging, 48 h; Potency, µM (doses to about 46.1 µM), hits mostly activators; 1.8% of 340,000 active; AID 624297, 2012; also: nearly all actives have a fitted effect of over 55% in size
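Treated cells incubate 48 hr (37 C, 5% CO2), are stained 40 min with Hoechst, and nuclear fluorescence is enumerated; a rise in nuclei with high DNA signal marks re-replication.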
KB-3-1 cytotox: qHTS assay for MDR1-selective chemotherapeutics: Primary screen using the parental adenocarcinoma cell KB-3-1; KB-3-1 viability, CellTiter-Glo ATP luminescence, 72 h; Potency, µM (titrated, usually from 46.1 µM), most hits filed as cytotoxic; 1.4% of 400,000 active; AID 1347075, 2019; also: nearly all actives have a fitted effect of over 60% in size
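Cells are dispensed, compounds pinned in, plates held at 37 °C for 72 h, then CellTiter-Glo is added and luminescence read after 10 minutes. Cell line: parental KB-3-1 in phenol-red-free DMEM, 10% FBS.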
RORg inh: qHTS for inhibitors of ROR gamma transcriptional activity; Nuclear receptor ROR-gamma (Mus musculus), P51450; 5.4% of 310,000 active; AID 2551, 2010; Drosophila S2 Gal4-RORgamma UAS-luciferase reporter, 20 h; Potency, µM (titrated, usually from 53.6 µM), hits mostly inhibitors; also: nearly all actives have a fitted effect of over 60% in size
Target sequence (P51450 whole entry, looked up, the tested form may be a part): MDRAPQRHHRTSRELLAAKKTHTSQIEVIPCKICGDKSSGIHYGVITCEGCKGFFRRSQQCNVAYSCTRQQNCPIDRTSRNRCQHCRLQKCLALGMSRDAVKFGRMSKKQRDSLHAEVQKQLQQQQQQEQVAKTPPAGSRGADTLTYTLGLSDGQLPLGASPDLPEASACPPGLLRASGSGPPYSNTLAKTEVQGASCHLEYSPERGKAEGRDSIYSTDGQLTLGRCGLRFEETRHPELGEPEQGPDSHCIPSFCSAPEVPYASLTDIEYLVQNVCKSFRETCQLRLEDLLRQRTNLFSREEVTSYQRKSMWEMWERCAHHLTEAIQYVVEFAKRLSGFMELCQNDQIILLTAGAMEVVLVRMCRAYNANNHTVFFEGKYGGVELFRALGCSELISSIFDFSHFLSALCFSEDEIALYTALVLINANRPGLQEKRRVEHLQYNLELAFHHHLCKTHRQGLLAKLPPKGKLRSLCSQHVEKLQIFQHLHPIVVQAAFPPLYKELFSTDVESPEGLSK
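In this cell-based reporter format, copper sulfate (700 uM final) drives Gal4–ROR gamma fusion expression from a metallothionein promoter in Drosophila Schneider cells; compounds preincubated 1 hr, reporter read after 20 hr at ambient temperature.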
Gal4-VP16 FLuc: VP16 counterscreen qHTS for inhibitors of ROR gamma transcriptional activity. Potency, µM (top dose mostly 53.6 µM), usual class: inhibitors. 3.5% of 310,000 active. Drosophila S2 Gal4-VP16 UAS-luciferase, luminescence, 20 h;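 also: Gal4-VP16 expression switched on by copper sulfate through the metallothionein promoter; nearly all actives have a fitted effect of over 50% in size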
KB-V1 MDR tox: qHTS assay for MDR1-selective chemotherapeutics: Primary screen using the drug-selected MDR subline cells KB-V1; KB-V1 MDR cells viability, CellTiter-Glo, 72 h; Potency, µM (doses to about 46.1 µM), most hits filed as cytotoxic; AID 1347076, 2019; 3.4% of 400,000 active; also: nearly all actives have a fitted effect of over 60% in size
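Cytotoxicity toward P-gp-expressing KB-V1 cells was determined as loss of CellTiter-Glo luminescence after 72 h at 37 degrees C. Compounds were tested in quantitative HTS format across a concentration range, with curves fitted to normalized data.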
Large screens that a line does not name were inactive. The list is not random: actives were taken first. Their share in the collection is about 10%. Calls follow the shape of the dose curve; as a rule, active = well fitted curve in the direction sought with a large enough effect; inconclusive = small, poorly fitted or top-dose-only effect, or another doubt; inactive = no such curve, though single readings can be large; an effect the other way counts as inactive or inconclusive.

COc1cccc(NC(=O)NCc2ccccc2F)c1	RORg inh inconclusive
COc1ccc(CCNC(=S)NC(=O)c2cccc([N+](=O)[O-])c2)cc1OC	RORg inh 13µM, Gal4-VP16 FLuc 16µM (no result: KB-3-1 cytotox, KB-V1 MDR tox)
Cc1ccc(-c2nnn(CC(=O)N(Cc3ccccc3)C(C(=O)NC3CCCC3)c3ccncc3)n2)o1 (stereo not given)	MCF10A rereplic inconclusive, KB-V1 MDR tox 21µM
CC(=O)N1N=C(c2ccccc2)CC1c1cccs1 (stereo not given)	none
Clc1cccc(-n2ncc3c(Nc4ccc5c(c4)OCCO5)ncnc32)c1	none (no result: MCF10A rereplic, SW480 rerep, RORg inh, Gal4-VP16 FLuc)
COc1ccc(Cl)cc1NC(=O)CSc1nc(C)cc(C)n1	SW480 rerep inconclusive
O=C1NC[C@H](CCCCN2C[C@H](Cc3ccccc3)N(CCC3CCCCC3)C(=O)C2=O)N(Cc2ccccc2)C1=O	none (no result: MCF10A rereplic, SW480 rerep, RORg inh, Gal4-VP16 FLuc)
C=CCn1c(SCc2csc(-c3ccc(C)cc3)n2)nnc1-c1ccccc1OC	MCF10A rereplic inconclusive, RORg inh inconclusive, Gal4-VP16 FLuc inconclusive, KB-V1 MDR tox 13µM (no result: SW480 rerep)
Cc1cc(C)cc(NC(=S)NCc2ccc3[nH]c4c(c3c2)CCCC4)c1	MCF10A rereplic inconclusive, SW480 rerep inconclusive, KB-3-1 cytotox inconclusive, RORg inh 2.5µM, Gal4-VP16 FLuc 7.1µM
CNC(=S)N(CCc1c(C)[nH]c2ccc(Cl)cc12)Cc1cccs1	RORg inh inconclusive (no result: MCF10A rereplic, SW480 rerep, KB-3-1 cytotox, KB-V1 MDR tox)
Cc1cc(OCc2n[nH]c(=S)n2-c2ccccc2)ccc1Cl	RORg inh 2.5µM, Gal4-VP16 FLuc 3.5µM
CC(C)(C)NCCC(O)c1cc(C(F)(F)F)nc2c(C(F)(F)F)cccc12 (stereo not given)	SW480 rerep inconclusive, KB-3-1 cytotox inconclusive, KB-V1 MDR tox 21µM (no result: RORg inh, Gal4-VP16 FLuc)
Cc1ccc(Nc2nc(N)nc(CN3CCN(Cc4ccc5c(c4)OCO5)CC3)n2)cc1Cl	MCF10A rereplic inconclusive, KB-3-1 cytotox 21µM, KB-V1 MDR tox inconclusive
COc1ccc(-c2nc3scc(-c4ccccc4)n3n2)cc1	SW480 rerep inconclusive, KB-3-1 cytotox inconclusive, KB-V1 MDR tox 18µM
CNC(=O)/C(C#N)=C/c1c(N2CCN(c3cccc(Cl)c3)CC2)nc2c(C)cccn2c1=O	MCF10A rereplic 2.9µM
CCOC(=O)c1nnn(-c2nonc2-n2cccc2)c1CCl	MCF10A rereplic inconclusive, SW480 rerep inconclusive, KB-3-1 cytotox inconclusive, KB-V1 MDR tox inconclusive
O=C(NCC1CCCCC1)c1cc2ccccc2cc1O	MCF10A rereplic 18µM, SW480 rerep inconclusive, KB-3-1 cytotox inconclusive, Gal4-VP16 FLuc inconclusive
O=C(NC1CCCC1)C(c1ccccn1)N(C(=O)c1csnn1)c1ccc(F)cc1 (stereo not given)	none
Cc1cc(C)n(CC(=O)Nc2ccc(F)c(F)c2)c(=O)c1C#N	none (no result: MCF10A rereplic, SW480 rerep, RORg inh, Gal4-VP16 FLuc)
CCOC(=O)CC1(C)Oc2cc(Cl)ccc2N1S(=O)(=O)c1ccc(C)cc1 (stereo not given)	KB-3-1 cytotox 18µM, KB-V1 MDR tox inconclusive (no result: MCF10A rereplic, SW480 rerep, RORg inh, Gal4-VP16 FLuc)
C/C(=C\C(=O)c1ccc(Br)cc1)Nc1ccc(Cl)cc1	RORg inh 7.1µM, Gal4-VP16 FLuc 11µM
CCOC(=O)c1cc2c(OC)ccc(OC)c2n1CC(=O)c1ccccc1	MCF10A rereplic 23µM, SW480 rerep inconclusive
CCC(CC)C(=O)c1c[nH]c(C(=O)O)c1	SW480 rerep inconclusive
COc1cccc(/C=N/Nc2nc3ccccc3[nH]2)c1O	MCF10A rereplic inconclusive, SW480 rerep inconclusive, KB-3-1 cytotox 5.8µM, RORg inh 0.71µM, Gal4-VP16 FLuc 2.2µM, KB-V1 MDR tox inconclusive
CN(C)CCCNc1oc(/C=C/c2ccccc2)nc1C#N	none
C=CCn1c(=O)c(C(=O)Nc2ccccc2O)c(O)c2ccccc21	none
CC(NCC(O)COc1ccc2ccccc2c1)c1ccccc1 (stereo not given)	MCF10A rereplic inconclusive, SW480 rerep 23.1µM, KB-3-1 cytotox inconclusive, KB-V1 MDR tox inconclusive
Cc1cc(C)c(C)c(N=Nc2nc3ccccc3n2C)c1C	SW480 rerep inconclusive, KB-3-1 cytotox inconclusive, RORg inh 2.24µM, Gal4-VP16 FLuc 5.62µM, KB-V1 MDR tox inconclusive
CCOC(=O)N1CCC(N(CCN(C)C)C(=S)Nc2ccc(Oc3ccccc3)cc2)CC1	MCF10A rereplic inconclusive, RORg inh 11µM
COc1ccc(OC)c(-c2noc(N3CCN(c4cc(C)ccc4C)CC3)n2)c1	none (no result: MCF10A rereplic, SW480 rerep, RORg inh, Gal4-VP16 FLuc)
NS(=O)(=O)c1ccc(S(=O)(=O)N2CCN(c3nc(-c4cccs4)nc4ccccc34)CC2)cc1	none (no result: MCF10A rereplic, SW480 rerep, RORg inh, Gal4-VP16 FLuc)
O=C1CC(Sc2nnnn2C2CCCCC2)C(=O)N1c1ccccc1 (stereo not given)	RORg inh inconclusive, Gal4-VP16 FLuc 5µM
COC(=O)c1cn(NC(=O)Cc2ccc(Cl)c(Cl)c2)c(=O)c2ccccc12	none
CC(C)(C)c1ccc(C(=O)Nc2onc3c2CCCC3)cc1	none (no result: MCF10A rereplic, SW480 rerep, RORg inh, Gal4-VP16 FLuc)
Cc1cc(Br)ccc1NC(=O)CN(C)C(=O)CSCc1ccccc1	KB-V1 MDR tox inconclusive (no result: RORg inh, Gal4-VP16 FLuc)
O=S1(=O)C2CC3CCC2(CN1Cc1cccc(F)c1)O3 (stereo not given)	none (no result: MCF10A rereplic, SW480 rerep, KB-3-1 cytotox, KB-V1 MDR tox)
Cc1cc(C)c2cc(C)c3nnc(SCC(=O)NCc4ccc5c(c4)OCO5)n3c2c1	KB-V1 MDR tox 2.31µM
O=C(Nc1nc2ccccc2n1CCOc1ccc(Cl)cc1)c1ccco1	SW480 rerep inconclusive, KB-3-1 cytotox inconclusive, RORg inh 1.41µM, Gal4-VP16 FLuc 2.51µM, KB-V1 MDR tox inconclusive
N#Cc1c(NCc2ccccc2)ccnc1NCc1cccnc1	RORg inh inconclusive, Gal4-VP16 FLuc 10µM
N/C(=N/O)c1nc(N2CCCC2)nc(N2CCCC2)n1	none (no result: RORg inh, Gal4-VP16 FLuc)
COc1cc(NC(=O)c2cccc(COCC(F)(F)C(F)F)c2)cc(OC)c1OC	MCF10A rereplic inconclusive, KB-3-1 cytotox inconclusive, RORg inh inconclusive, KB-V1 MDR tox inconclusive (no result: SW480 rerep)
C(=N\N1CCOCC1)/c1nc(-c2ccccc2)n2ccccc12	RORg inh inconclusive
c1ccc(-c2ccccc2OCCOCCN2CCCCC2)cc1	MCF10A rereplic inconclusive, KB-V1 MDR tox inconclusive
Cc1cc(C)cc(C(=O)N2CC(=O)Nc3ccccc32)c1	MCF10A rereplic inconclusive, SW480 rerep 0.731µM, KB-3-1 cytotox inconclusive, KB-V1 MDR tox 3.26µM
Nc1nc(CN2CCN(c3cccc(Cl)c3)CC2)nc(N2CCCc3ccccc32)n1	MCF10A rereplic inconclusive, KB-3-1 cytotox inconclusive
